We go through 91 compounds from PubChem BioAssay AID1259319 (Sanford-Burnham Center for Chemical Genomics, 2017).

The campaign covered roughly 3,000 compounds. About 1,800 (60%) were called active.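 How the source made its calls: active means activation at or above a set limit, or at least 3 SD above the negative control mean; inactive means the rest.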 The set was probably picked from earlier hits. These entries were drawn from the full list.

The target in this experiment is Nuclear receptor subfamily 1 group D member 1 (Homo sapiens) (UniProt P20393). The experiment in a line: modulators of Rev-erb alpha DNA binding, confirmation, biochemical, FITC-DNA, fluorescence polarization, single point (AID 1259319).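 Further: 0% = 35 nM protein with DMSO and 100% = 750 nM protein high control.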 Conditions: 90 min, at 25 µM, active compounds read high. (Fluorescence polarisation rises when a labelled molecule tumbles more slowly, as on binding a larger partner.)
Nuclear receptor subfamily 1 group D member 1 (Homo sapiens), sequence (P20393 whole entry, looked up): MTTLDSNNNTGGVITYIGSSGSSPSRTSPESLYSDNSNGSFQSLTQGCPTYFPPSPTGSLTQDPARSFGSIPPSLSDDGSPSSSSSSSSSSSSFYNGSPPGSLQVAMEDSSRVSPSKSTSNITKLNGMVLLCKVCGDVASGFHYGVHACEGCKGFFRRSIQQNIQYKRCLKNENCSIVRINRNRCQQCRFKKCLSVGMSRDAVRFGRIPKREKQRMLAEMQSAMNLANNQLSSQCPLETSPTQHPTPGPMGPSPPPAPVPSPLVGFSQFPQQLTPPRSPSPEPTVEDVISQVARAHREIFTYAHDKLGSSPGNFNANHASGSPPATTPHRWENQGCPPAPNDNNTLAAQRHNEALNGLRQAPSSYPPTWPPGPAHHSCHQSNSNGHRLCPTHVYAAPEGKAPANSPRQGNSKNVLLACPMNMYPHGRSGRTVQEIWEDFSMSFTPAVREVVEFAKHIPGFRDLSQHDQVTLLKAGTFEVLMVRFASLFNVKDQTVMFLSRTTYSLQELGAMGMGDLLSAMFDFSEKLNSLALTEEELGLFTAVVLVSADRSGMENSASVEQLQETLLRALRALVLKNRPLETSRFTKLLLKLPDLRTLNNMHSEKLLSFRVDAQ
With `CCN1/C(=C\c2ccc3ccccc3[n+]2CC)Sc2cc(C)ccc21`, the activation is 67.5% (active). Consider `CCc1ccccc1NC(=O)c1cc(-c2ccc3c(c2)OCO3)on1`, for which the activation is 10.4% (inactive). As for `CCc1ccc2c(c1)cc(CN(C(=S)Nc1ccccc1Cl)C1CC1)c1nnnn12`, the activation is 2.01% (inactive).

As to `Oc1ccc2ccc3cccc[n+]3c2c1`, the activation was 41.7% (active). With `Cc1cc(NC(=O)CSc2nc(C(C)C)nc3sc4c(c23)CCC(C)C4)no1` (stereo unspecified) the figure was 30.8% (active); with `COc1ccc(-n2nc(C(=O)NCC(=O)Nc3cccc(C)n3)c3ccccc3c2=O)cc1`, 10.2% (inactive). As for `COc1ccc(/C=C2\SC(=S)N(CCCC(=O)NC3CCCC3)C2=O)cc1OC`, the figure is 31.3% (active); as for `N#Cc1c(N)nc2c3c(sc(=N)c2c1N)NC(=O)CC3c1ccccc1Cl` (stereo unspecified), 35% (active).

As for `O=S(=O)(c1ccc(Br)cc1)c1nc(-c2ccccc2)oc1NCc1cccnc1`, the activation is 5.25% (inactive).

Turning to `COc1ccc(-c2nn(C)c(=O)c3ccccc23)cc1NC(=O)COc1ccccc1`, the activation is 33.9% (active). As for `COCCCNc1nc2c(-c3cccc(C)c3)nnn2c2ccc(Cl)cc12`, the figure is 28.8% (active).

Consider `CCOc1cccc(C(=O)Nc2nnc(-c3cccs3)s2)c1`, for which the activation is -1.11% (inactive). As for `Cc1cc(C)c2nc(SCC(=O)N(C)C3CCS(=O)(=O)C3)cc(C)c2c1` (stereo unspecified), the figure is 34.9% (active).

`C=CCNC(=O)CC12CC3CC(C1)CC(CC(=O)NCC=C)(C3)C2`: the activation was -0.299% (inactive). `CCOC(=O)C1=C(c2ccccc2)O/C(=C(/C(=O)OC)C(F)(F)F)S1`: the activation was 0.229% (inactive). As to `Cc1nc(SCC(=O)Nc2cc(C)on2)c2c3c(sc2n1)CCCC3`, the activation is 43.7% (active).

In the case of `COc1ccc(C2=NN(C(=O)CSc3nc(=O)n4ccc(C)cc4n3)C(c3ccc(C)cc3)C2)cc1` (stereo unspecified), the activation was 4.15% (inactive).

Turning to `COC(=O)c1cccc(Cn2ccc3ccc(-c4ccc5ccn(C(=O)C6CCCCC6)c5c4)cc32)c1`, the activation is 43.5% (active). With `COc1cc(OC)cc(-c2nc(=S)n3ccsc3n2)c1` the figure was 2.77% (inactive); with `CSc1ccc(-c2c(C#N)c(N)nc3c2c(C)nn3-c2ccccc2)cc1`, 7.01% (inactive); with `CN(C)c1ccc(/C=C2\NC(=S)N(Cc3ccccc3)C2=O)cc1`, 37.3% (active).

Consider `COc1ccc(CCNc2nc3ccc(C)cc3n3cnnc23)cc1OC`, for which the activation was 2.71% (inactive). Consider `O=C(Nc1nnc(-c2ccccc2F)s1)c1ccccc1F`, for which the activation is 25.2% (active). As for `COC(=O)c1cccc(Cn2ccc3ccc(-c4ccc5ccn(C(=O)c6ccccc6C)c5c4)cc32)c1`, the figure is 89.9% (active).

As for `NC(N)=Nc1nc2ccc(Br)cc2c(=O)[nH]1`, the activation is 21.2% (active). With `COC(=O)c1sc(NC(=O)c2ccc(OC)cc2OC)nc1C` the figure was 24.1% (active); with `COC(=O)Cn1c(=NC(=O)c2cc(OC)c(OC)c(OC)c2)sc2cc(OC)ccc21`, 14.3% (inactive). Turning to `O=C1Cc2ccccc2Sc2ccc(Cl)cc21`, the activation was 23.2% (active). For the compound `COc1ccc(S(=O)(=O)N2CCOCC2)cc1C(=O)Nc1nc2ccccc2s1`, the activation was 20.7% (active). With `N#Cc1c(-c2ccc(F)cc2)cc(C2CC2)nc1SCC(=O)c1cccs1`, the activation is 65.1% (active). With `C=C(C)C1CC=C(C)/C(=N\NC(=O)CNc2ccccc2OC)C1` (stereo unspecified) the figure was 6.76% (inactive); with `Cc1sc2ncnc(N3CCC(C(=O)Nc4nc5ccc(Cl)cc5s4)CC3)c2c1C`, 51% (active); with `O=C(COc1ncnc2c(Cl)cc(Cl)cc12)N1CCN(S(=O)(=O)c2ccccc2)CC1`, 14.4% (inactive). As for `CCCNC(=O)Nc1ccc2c(c1)C(=O)N(C)[C@H]1CC[C@H](CC(=O)NCC3CCCCC3)O[C@@H]1CO2`, the figure is 63.1% (active); as for `CS(=O)(=O)c1ccc2nc(NC(=O)c3ccc(N4CCCC4=O)cc3)sc2c1`, 18.3% (active).

As to `CCOc1cc(-c2cc(-c3ccc(OC)cc3)nc(N)c2C#N)ccc1O`, the activation is 13.9% (inactive). Regarding `COC(=O)c1c(NC(C)=O)sc(C(=O)Nc2ccccc2OC)c1C`, the activation was 9.45% (inactive). Take `COc1ccc2[nH]c(C(=O)Nc3ccccc3Cl)cc2c1`: the activation was 30.5% (active). With `CCOc1ccc2nc(Cl)c(C3CC(c4ccccc4)=NN3C(=O)c3cccs3)cc2c1` (stereo unspecified) the figure was -0.503% (inactive); with `COc1cc(Cl)c(C)cc1NC(=O)COC(=O)c1cc(SC)ccc1Cl`, 23.3% (active); with `Fc1ccc(CNc2nc3ccccc3n3nnnc23)cc1`, 27% (active). Consider `Cc1ccc(S(=O)(=O)c2c[nH]c3ccc(Cl)cc3c2=O)cc1`, for which the activation is 137% (active). With `c1ccc2c(-c3nn4nnnc4c4ccccc34)cccc2c1` the figure was 29.3% (active); with `COc1ccccc1CC1(C)C(=O)Nc2ccc(OC(F)(F)F)cc21` (stereo unspecified), 60.9% (active). As for `CN1/C(=C\C=C2\N=C(c3ccc(F)cc3)OC2=O)C(C)(C)c2ccccc21`, the figure is 5.84% (inactive); as for `Cc1ccc(S(=O)(=O)c2nnn3c2nc(N2CCN(c4ccccn4)CC2)c2ccccc23)cc1`, 65.4% (active); as for `CCOC(=O)c1c(NC(=O)CN2C(=O)NC3(CCC(C)CC3)C2=O)sc(C)c1CC` (stereo unspecified), 11% (inactive). On to `Cc1cc(/C=C(/C#N)C(=O)Nc2ccc(Cl)cc2)c(C)n1-c1cccnc1`, for which the activation is 53.9% (active). With `CCN(CC)c1ccc2cc(C(N)=O)/c(=N\NC(=O)c3ccncc3)oc2c1` the figure was 25.4% (active); with `Cc1ccc(NS(=O)(=O)c2cc3c(cc2Br)NC(=O)CO3)cc1C`, 5.15% (inactive). In the case of `O=c1cc(N2CCCCC2)c(-c2ccccc2)nn1Cc1cccc(F)c1`, the activation was 8.56% (inactive). Regarding `CCOC(=O)c1ccc(NC(=O)c2c(NCc3ccccc3)[nH]c(=O)[nH]c2=O)cc1`, the activation is 1.79% (inactive). Regarding `O=C(COC(=O)c1cccc(Br)c1)Nc1cccc2c1C(=O)c1ccccc1C2=O`, the activation was 18.5% (active). As for `COc1ccc(-c2nnc3ccc(SCc4ccccc4)nn23)cc1`, the figure is 14.9% (active). With `COc1ccc(-c2nnc(SCC(=O)c3ccc4c(c3)OCCO4)o2)cc1` the figure was 28.7% (active). For `Cc1nn(C)cc1N1C(=O)c2cccc3c(N)ccc(c23)C1=O`, the activation is 181% (active).

Regarding `CC(=O)c1ccc(S(=O)(=O)N2CCN(c3nc4c(C)c(C)ccc4cc3C#N)CC2)cc1`, the activation is 181% (active).

For `CCOc1ccc(-c2nnc3ccc(SC)nn23)cc1`, the activation is 26% (active). Regarding `Cc1nonc1NC(=O)CSc1nc2ccccc2cc1C#N`, the activation was 39.8% (active). With `Cc1nc(N2CCN(c3ccccn3)CC2)c2c(C)c(C(=O)Nc3ccc(F)c(Cl)c3)sc2n1` the figure was 17.3% (inactive). On to `CCOc1ccc(NC(=O)CSc2ncnc3c2sc2ccccc23)cc1`, for which the activation is 107% (active). Consider `COc1ccc(-n2nc3c(N4CCC(C(=O)NCc5ccccc5)CC4)nnc(C)c3c2C)cc1`, for which the activation is 32.9% (active). For `Cn1c(=NC(=O)c2ccc3c(c2)OCCO3)sc2cc(S(C)(=O)=O)ccc21`, the activation was 12.7% (inactive). With `Cc1c(-c2ccccc2)nc(N)c(C#N)c1-c1cccs1` the figure was 16.4% (inactive); with `COc1cc(OC)cc(-c2c(C#Cc3ccsc3)c3cc(-c4ccc(SC)cc4)ccc3n2C)c1`, 32.1% (active); with `COc1cccc(-n2c(SCC(=O)c3c[nH]c4ccccc34)nc3ccccc3c2=O)c1`, 30.8% (active). With `Cc1cc2cc3c(cc2nc1SCC(=O)Nc1c(C)cccc1C)CCC3` the figure was 16.2% (inactive). With `C=CCn1c(=NC(=O)c2ccc(S(=O)(=O)N3CCCC3)cc2)sc2cc(NC(C)=O)ccc21`, the activation is 34.3% (active). With `CCOc1cccc(NC(=O)Cn2nc(-c3ccc4c(c3)OCCO4)ccc2=O)c1` the figure was 15.3% (inactive); with `Cc1cc(NC(=O)CSc2nc3cc(Cl)ccc3c(=O)n2Cc2ccco2)no1`, 16.1% (inactive); with `Cc1ccc(-c2nc3c(C)cc(Br)cn3c2Cc2ccccc2)cc1`, 14.9% (active). Turning to `c1ccc(CSc2ncnc3c2sc2nc(N4CCOCC4)c4c(c23)CCCC4)cc1`, the activation is 93.6% (active). Consider `Cc1cc(C)c2c(-c3ccc(F)cc3)c(C#N)c(=O)n(C)c2n1`, for which the activation was 24.5% (active). As for `COc1ccc(C(=O)Nc2cccc(NC(=O)c3ccc(OC)cc3OC)n2)c(OC)c1`, the figure is 4.36% (inactive); as for `CN1C(=O)c2cccc3c(N)ccc(c23)C1=O`, 225% (active). With `CCOC(=O)c1sc(NC(=O)CCN2CCOCC2)c(C(=O)OCC)c1C` the figure was 5.98% (inactive); with `Cc1cc(C(C)(C)C)n2nc(C)c(-c3ccccc3)c2n1`, 4.3% (inactive); with `COc1ccc(C)cc1Nc1nc(C)nc2c1oc1ccccc12`, 28.2% (active). For `COc1ccc(CC(=O)Nc2ccc(-c3nnc(-c4ccc(C)cc4)o3)cc2)cc1`, the activation was -0.593% (inactive). With `COc1ccc(-c2c(C)cc3oc(=O)cc(-c4ccccc4)c3c2C)cc1C=O` the figure was 8.9% (inactive); with `CCOc1ccc2cc(C#N)c(SCC(=O)OC)nc2c1`, 90.1% (active).

For the compound `COc1ccc(-n2ncc3c(N4CCc5ccccc54)ncnc32)cc1`, the activation is 40.6% (active). With `COc1ccc(-c2csc(NC(=O)c3ccc(N4C(=O)CCC4=O)cc3)n2)cc1OC` the figure was 16.5% (inactive); with `CN1/C(=c2/s/c(=C3/C(=O)N(c4ccccc4)NC3=Nc3ccccc3)n(C)c2=O)C(C)(C)c2ccccc21`, 29.8% (active). Consider `COc1ccccc1N1CCN(CC(=O)Nc2ccnn2C2CCCC2)CC1`, for which the activation is -5.83% (inactive). As for `Cn1c(=O)n(C)c2cc(/C=N/NC(=O)c3cccc(Br)c3)ccc21`, the figure is 8.29% (inactive); as for `CCCc1nc(SCC(=O)Nc2ccc(S(=O)(=O)N(C)C)cc2)c2ccccc2n1`, 18.2% (active); as for `CN(C)S(=O)(=O)c1ccc(N2CCCC2)c(C(=O)Nc2ccc(Br)cc2F)c1`, 10.4% (inactive). As for `Cc1nc2cc(NC(=O)CSc3nc4c(C)cccc4cc3C#N)ccc2s1`, the figure is 85.3% (active); as for `COCc1cc(C)nc(SCC(=O)Nc2cccc(C)c2)c1C#N`, -4.78% (inactive); as for `CCOC(=O)c1ccc(NC(=S)N2CCN(c3ccccn3)CC2)cc1`, 12.8% (inactive).
